In the supplement of paper PMC4709259:
Structures can show the parent of a compound that is named as a salt. ± gives the standard deviation.

Legend:
Jurkat [1] = assay: mean cell size (FSC-A) relative to DMSO control (fraction of control); higher = larger cells; conditions: 48 h
Method in brief: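 Jurkat cells at 600 cells/µl were incubated for 1 h and then treated for 48h with the Enzo Screen-Well FDA Approved Drug Library v2.0 at 25µM, with DMSO at 0.9% (v/v) final. Compounds that reduced counts below 20% of controls were retested in 10-fold dilutions down to 25nM. Cell count and mean cell size, taken as forward scatter area, were measured by flow cytometry relative to solvent-only controls. Each plate carried 6-12 controls, and values are means of 3 biological replicates.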

Jurkat [2] = assay: cell count relative to DMSO control (fraction of control); higher = more cells (less growth inhibition); conditions: 48 h

SMILES | mean cell size (Jurkat [1]) | cell count (Jurkat [2])
CC1(C)C(C=C(Cl)Cl)C1C(=O)OCc1cccc(Oc2ccccc2)c1 (configuration not stated) [Permethrin] (concentration: 25 µM) | 1.03 ± 0.068 | 1.05 ± 0.08
CC(C)C[C@H]1C(=O)N2CCC[C@H]2[C@]2(O)O[C@](NC(=O)[C@@H]3C=C4c5cccc6[nH]c(Br)c(c56)C[C@H]4N(C)C3)(C(C)C)C(=O)N12 [Bromocriptine Mesylate] (concentration: 25 µM) | 0.939 ± 0.031 | 0.288 ± 0.21
COc1cc2c(c(OC)c1OC)-c1ccc(OC)c(=O)cc1[C@@H](NC(C)=O)CC2 [Colchicine] (concentration: 25 nM) | 0.967 ± 0.026 | 0.071 ± 0.007
COc1ccc2c(c1)[C@]13CCCC[C@@H]1[C@H](C2)N(C)CC3 [Dextromethorphan] (concentration: 25 µM) | 0.936 ± 0.022 | 0.841 ± 0.024
CN1CCN(C(=O)O[C@H]2c3nccnc3C(=O)N2c2ccc(Cl)cn2)CC1 [Eszopiclone] (concentration: 25 µM) | 1.01 ± 0.025 | 0.796 ± 0.072
CN1C(=O)CN=C(c2ccccc2)c2cc(Cl)ccc21 [Diazepam] (concentration: 25 µM) | 0.911 ± 0.048 | 0.925 ± 0.098
COc1cccc(C2(O)CCCCC2CN(C)C)c1 (configuration not stated) [Tramadol·HCl] (concentration: 25 µM) | 0.938 ± 0.042 | 0.58 ± 0.18
COc1cc2c(cc1OC)C1CC(=O)C(CC(C)C)CN1CC2 (configuration not stated) [Tetrabenazine] (concentration: 25 µM) | 0.921 ± 0.031 | 0.833 ± 0.093
COc1ccc(C(CN(C)C)C2(O)CCCCC2)cc1 (configuration not stated) [Venlafaxine·HCl] (concentration: 25 µM) | 0.987 ± 0.021 | 0.498 ± 0.12
NC(=O)C[S+]([O-])C(c1ccccc1)c1ccccc1 (configuration not stated) [Modafinil (Schedule Iv)] (concentration: 25 µM) | 0.968 ± 0.014 | 0.807 ± 0.05
CC(O)(CS(=O)(=O)c1ccc(F)cc1)C(=O)Nc1ccc(C#N)c(C(F)(F)F)c1 (configuration not stated) [Bicalutamide] (concentration: 25 µM) | 0.973 ± 0.027 | 0.836 ± 0.064
CN(C)[C@@H]1C(=O)C(C(N)=O)=C(O)[C@@]2(O)C(=O)C3=C(O)c4c(O)cccc4[C@@](C)(O)[C@H]3[C@H](O)[C@@H]12 [Oxytetracycline·HCl] (concentration: 25 µM) | 0.894 ± 0.014 | 0.884 ± 0.1
CC(C)c1cccc(C(C)C)c1O [Propofol] (concentration: 25 µM) | 0.972 ± 0.025 | 1.11 ± 0.027
O=C(O)CCCc1ccc(N(CCCl)CCCl)cc1 [Chlorambucil] (concentration: 250 nM) | 0.945 ± 0.019 | 0.352 ± 0.089
C[N+]1(C)CCCC(OC(=O)C(O)(c2ccccc2)c2ccccc2)C1 (configuration not stated) [Mepenzolate Bromide] (concentration: 25 µM) | 0.91 ± 0.039 | 1.15 ± 0.042
CN1[C@@H]2C[C@@H](OC(=O)[C@H](CO)c3ccccc3)C[C@H]1[C@@H]1O[C@@H]12 [Scopolamine·HBr] (concentration: 25 µM) | 1 ± 0.061 | 0.608 ± 0.1
O=P1(NCCCl)OCCCN1CCCl (configuration not stated) [Ifosfamide] (concentration: 25 µM) | 0.938 ± 0.026 | 0.372 ± 0.12
C[C@]12CC[C@@H]3c4ccc(OC(=O)N(CCCl)CCCl)cc4CC[C@H]3[C@@H]1CC[C@@H]2OP(=O)(O)O [Estramustine Phosphate·Na] (concentration: 25 µM) | 0.958 ± 0.045 | 0.781 ± 0.051
CCOC(=O)CC(SP(=S)(OC)OC)C(=O)OCC (configuration not stated) [Malathion] (concentration: 25 µM) | 0.916 ± 0.041 | 1.06 ± 0.074
NCC1(CC(=O)O)CCCCC1 [Gabapentin] (concentration: 25 µM) | 0.943 ± 0.02 | 0.935 ± 0.036
CN1C(=O)C(O)N=C(c2ccccc2)c2cc(Cl)ccc21 (configuration not stated) [Temazepam] (concentration: 25 µM) | 0.805 ± 0.037 | 0.916 ± 0.032
C=CCN1CC[C@]23c4c5ccc(O)c4O[C@H]2C(=O)CC[C@@]3(O)[C@H]1C5 [Naloxone·HCl] (concentration: 25 µM) | 0.947 ± 0.018 | 0.96 ± 0.071
C[N+]1(C)[C@@H]2CC(OC(=O)[C@H](CO)c3ccccc3)C[C@H]1[C@@H]1O[C@@H]12 (stereo partly drawn) [Methscopolamine Bromide ((-)-Scopolamine Methyl Bromide)] (concentration: 25 µM) | 1.05 ± 0.046 | 0.683 ± 0.089
CN(C)[C@@H]1C(=O)C(C(N)=O)=C(O)[C@@]2(O)C(=O)C3=C(O)c4c(O)cccc4[C@@](C)(O)[C@H]3C[C@@H]12 [Tetracycline] (concentration: 25 µM) | 0.998 ± 0.064 | 0.556 ± 0.046
CCN(C)C(=O)Oc1cccc([C@H](C)N(C)C)c1 [Rivastigmine Tartrate] (concentration: 25 µM) | 1.01 ± 0.022 | 0.843 ± 0.13
CC(C)C[C@H](CN)CC(=O)O [Pregabalin] (concentration: 25 µM) | 1.03 ± 0.02 | 0.592 ± 0.12

SMILES | mean cell size (Jurkat [1]) | cell count (Jurkat [2])
N.N.[Cl][Pt][Cl] [Cisplatin (Cis-Diamineplatinum(Ii) Dichloride )] (concentration: 25 µM) | 1.043 ± 0.0024 | 0.895 ± 0.045
CCOC(=O)c1cncn1[C@H](C)c1ccccc1 [Etomidate] (concentration: 25 µM) | 1.04 ± 0.049 | 0.854 ± 0.055
Cc1cccc([C@H](C)c2c[nH]cn2)c1C [Dexmedetomidine·HCl] (concentration: 25 µM) | 0.942 ± 0.06 | 0.375 ± 0.13
CC(C)N(CCC(C(N)=O)(c1ccccc1)c1ccccn1)C(C)C (configuration not stated) [Disopyramide] (concentration: 25 µM) | 0.985 ± 0.041 | 0.733 ± 0.14
CC1C=CC=CCCC=CC=CC=CC=CC(OC2OC(C)C(O)C(N)C2O)CC2OC(O)(CC(O)C(O)CCC(O)CC(O)CC(O)CC(=O)OC(C)C(C)C1O)CC(O)C2C(=O)O (configuration not stated) [Nystatin] (concentration: 25 µM) | 0.8944 ± 0.0084 | 0.729 ± 0.11
CN1C[C@H](C(=O)N[C@]2(C)O[C@@]3(O)[C@@H]4CCCN4C(=O)[C@H](Cc4ccccc4)N3C2=O)C[C@@H]2c3cccc4[nH]cc(c34)C[C@H]21 [Dihydroergotamine Mesylate] (concentration: 25 µM) | 1 ± 0.027 | 0.297 ± 0.092
O=C1CC[C@@]2(O)[C@H]3Cc4ccc(O)c5c4[C@@]2(CCN3CC2CC2)[C@H]1O5 [Naltrexone·HCl] (concentration: 2.5 µM) | 0.985 ± 0.049 | 0.399 ± 0.091
Oc1ccc2c3c1O[C@H]1[C@@H](O)CC[C@@]4(O)[C@@H](C2)N(CC2CCC2)CC[C@]314 [Nalbuphine·HCl Dihydrate] (concentration: 25 µM) | 0.955 ± 0.048 | 0.995 ± 0.17
CC(NC(C)(C)C)C(=O)c1cccc(Cl)c1 (configuration not stated) [Bupropion] (concentration: 25 µM) | 0.935 ± 0.011 | 0.696 ± 0.15
CC[C@@H](CO)NC(=O)[C@@H]1C=C2c3cccc4[nH]cc(c34)C[C@H]2N(C)C1 [Methylergonovine Maleate] (concentration: 25 µM) | 1.01 ± 0.016 | 0.865 ± 0.15
CN1[C@@H]2CC[C@H]1C[C@@H](OC(=O)C(CO)c1ccccc1)C2 (some centres not stated) [Atropine Sulfate Monohydrate] (concentration: 25 µM) | 0.974 ± 0.017 | 0.677 ± 0.057
COC[C@@H](NC(C)=O)C(=O)NCc1ccccc1 [Lacosamide] (concentration: 25 µM) | 0.927 ± 0.067 | 0.639 ± 0.031
O=C1Nc2ccc(Cl)cc2C(c2ccccc2)=NC1O (configuration not stated) [Oxazepam] (concentration: 25 µM) | 0.938 ± 0.029 | 0.645 ± 0.05
Nc1ccncc1 [Dalfampridine (4-Aminopyridine)] (concentration: 25 µM) | 0.999 ± 0.044 | 0.646 ± 0.16
N[C@@H](Cc1ccc(N(CCCl)CCCl)cc1)C(=O)O [Melphalan] (concentration: 250 nM) | 1.02 ± 0.022 | 0.46 ± 0.08
C=CCN1C[C@H](C(=O)N(CCCN(C)C)C(=O)NCC)C[C@@H]2c3cccc4[nH]cc(c34)C[C@H]21 [Cabergoline] (concentration: 25 µM) | 0.889 ± 0.02 | 0.234 ± 0.08
O=c1[nH]c2ccccc2n1C1CCN(CCCC(c2ccc(F)cc2)c2ccc(F)cc2)CC1 [Pimozide] (concentration: 2.5 µM) | 1.08 ± 0.033 | 0.663 ± 0.14
CCCC(C)(COC(N)=O)COC(N)=O [Meprobamate (Schedule Iv)] (concentration: 25 µM) | 1.08 ± 0.036 | 0.941 ± 0.069
O=P1(N(CCCl)CCCl)NCCCO1 (configuration not stated) [Cyclophosphamide (Free Base)] (concentration: 25 µM) | 1.01 ± 0.051 | 0.623 ± 0.15
Cl[C@H]1[C@H](Cl)[C@@H](Cl)[C@@H](Cl)[C@H](Cl)[C@H]1Cl [Lindane] (concentration: 25 µM) | 0.981 ± 0.037 | 0.667 ± 0.091
CN1C[C@H](C(=O)N[C@]2(C)O[C@@]3(O)[C@@H]4CCCN4C(=O)[C@H](Cc4ccccc4)N3C2=O)C=C2c3cccc4[nH]cc(c34)C[C@H]21 [Ergotamine Tartrate] (concentration: 25 µM) | 1.07 ± 0.054 | 0.745 ± 0.057
NCCCNCCSP(=O)(O)O [Amifostine] (concentration: 25 µM) | 0.95 ± 0.036 | 0.8 ± 0.12
CN1C(=O)CC(=O)N(c2ccccc2)c2cc(Cl)ccc21 [Clobazam] (concentration: 25 µM) | 0.984 ± 0.032 | 0.64 ± 0.12
O=[N+]([O-])O[C@H]1CO[C@H]2[C@@H]1OC[C@H]2O[N+](=O)[O-] [Isosorbide Dinitrate] (concentration: 25 µM) | 0.945 ± 0.023 | 1.04 ± 0.081
CC(=O)O[C@H]1C[C@@H]2CC[C@@H]3[C@H](CC[C@@]4(C)[C@H]3C[C@H]([N+]3(C)CCCCC3)[C@@H]4OC(C)=O)[C@@]2(C)C[C@@H]1[N+]1(C)CCCCC1 [Pancuronium·2Br] (concentration: 25 µM) | 0.963 ± 0.015 | 1.12 ± 0.09
